Each structure is given as a SMILES string. “And” between values parts separate entries of the source, which are not always exact repeats. Equal values may be shown once. The source made the active and inactive calls. Cut-off read from the data, not from the text of the source, unless noted: active = parasite load remaining mostly below about 12% (no sharp cut-off); inactive = mostly above about 10%.

Assay [1] is described as follows: P. berghei load reduction in hepatocytes – cell-based, HepG2, luciferase luminescence, HepG2 viability, primary screen (AID 624349).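 Note: 100% = mean of DMSO negative control wells on the same plate.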 Conditions: P. berghei liver stage in HepG2, luciferase luminescence, concentration not given here; parasite load remaining: stronger effect = lower value; viability: measured here: HepG2 viability without parasites.
Assay [2] in a line: Wnt pathway potentiators raising nuclear beta-catenin – imaging, WNT3A-conditioned medium, mouse C2C12, NPC library, primary screen (AID 1117326; in the data active = nuclear beta-catenin stimulation mostly above about 4.2%, no sharp cut-off; inactive = mostly below about 10%). Conditions: stronger effect = higher value.
Assay [3] is described as follows: stimulators of insulin release from INS-1E, primary screen, cell-based, 5 mM glucose, NPC library (AID 1117329;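 active = compound raises insulin release from rat beta cells at 5 mM glucose, no numeric limit stated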). Conditions: rat INS-1E insulin secretion, at 10 µM, stronger effect = higher value.
The nature of assay [4]: growth inhibition of GSK3B-pretreated HCT116 cells – cell-based, CellTiter-Glo, 0.2 to 20 µM (AID 1117336;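 active = compounds lowering colon cancer cell viability after pretreatment blocking the GSK3B kinase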). Conditions: HCT116 viability after GSK3B inhibitor, at 20 µM, stronger effect = higher value.
Assay [5] is described as follows: inhibition of endothelial tube formation, primary screen, imaging, VEGF stimulated, CD31 staining, tube area, NPC library (AID 1117340;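 active = compound that reduces growth-factor-driven endothelial tube area in a mixed cell culture, no cutoff stated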). Conditions: VEGF-stimulated ADSC/ECFC co-culture, at 10 µM, stronger effect = higher value.
Assay [6] in a line: GLP1 release stimulators, primary, NCI-H716, NPC library (AID 1117341;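 active = compound raises GLP1 secretion from the human gut endocrine cells, with no numeric limit stated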). Conditions: NCI-H716 cells, at 10 µM, stronger effect = higher value.
Assay [7] is described as follows: HCT116 colon cancer cell growth inhibition, primary screen, CellTiter-Glo luminescence, NPC library (AID 1117342;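 active = compounds that lower survival of HCT116 colon cancer cells in the luminescence readout, no numeric limit stated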). Conditions: at 20 µM (top of the series).
A short description of assay [8]: reduced SW480 viability measured with CellTiter-Glo, NPC library, primary (AID 1117343;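 active = compounds that lower viability of the colon cancer cells in the luminescence readout, with no numeric limit stated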). Conditions: CellTiter-Glo luminescence; at 20 µM (top of the series) unless noted. In general terms: Cellular ATP, detected with luciferase, serves as a proxy for viable cell number.
Assay [9] in a line: NPC library primary testing for decreased DLD-1 cell viability via CellTiter-Glo (AID 1117346;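 active = compounds that lower survival of DLD-1 colon cancer cells in the luminescence readout, no cutoff given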). Conditions: DLD-1 viability, CellTiter-Glo luminescence; at 20 µM (top of the series).
The nature of assay [10]: EMT-state selective cytotoxicity in co-culture – imaging, PC-3E GFP, TEM4-18 mCherry, primary screen (AID 1345086;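 active = compounds killing one labelled cell type while sparing the other, by normalised counts and ratio limits, not self-fluorescent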;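 for all read-outs here: cells exposed to compound for 72 h before imaging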;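 for red/green cell ratio (normalised): normalised mesenchymal count divided by normalised epithelial count so high means epithelial killing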). Conditions: PC-3E GFP / TEM4-18 mCherry co-culture, imaging cell counts, at 1 µM; for red/green cell ratio (normalised): actives lie on both sides, counts scaled to control wells, 1 = unselective.
Assay [11] in a line: viability loss with induced miR-34 in A549 – imaging, A549 dox-inducible miR-34, nuclei and caspase counts, primary screen (AID 1347080;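 active = compounds whose cell count with miR-34 switched on is under 0.7 times the count with it off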). Conditions: A549 miR-34 inducible, Hoechst nuclei count, 48 h.
A short description of assay [12]: galactose survival enhancers in mitochondrial complex I cybrids – cell-based, galactose medium, ATP luminescence, primary screen (AID 1645843;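 active = z-score of at least 1.8 in each of two replicates, scored against plate mean and spread of sample wells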;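 note: positive z means more ATP and so rescue of galactose-driven cybrid death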). Conditions: complex I mutant cybrid cells, 72 h, stronger effect = higher value.
For assay [13], the target named is NAD(+) hydrolase SARM1 (Homo sapiens) (UniProt Q6SZW1). Put plainly: blocking NAD cleavage by SARM1 SAM-TIR – cell lysate, NAD-Glo luminescence (AID 1508614;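 active = compound whose remaining NAD level is above about 45 nM, limit read from the data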;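 note: higher remaining NAD means stronger inhibition of SARM1 NADase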). Conditions: SAM-TIR HEK293T lysate NADase, at 1 µM, stronger effect = higher value.
The nature of assay [14]: MELAS cybrid and Rieske KO viability enhancers – cell-based, MELAS cybrids, Rieske KO mouse fibroblasts, CellTiter-Glo, primary screen (AID 1508586;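 active = mean z-score across replicates of 1.96 or higher in either the MELAS or the Rieske mutant cell line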;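 note: z relative to plate mean and SD of compound and empty wells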). Conditions: low glucose.
[15] abbreviates: measured here: epithelial PC-3E GFP cell survival.
[16] abbreviates: measured here: mesenchymal TEM4-18 mCherry cell survival.
[17] abbreviates: stronger effect = lower value, cell number ratio, induced over uninduced.
[18] abbreviates: measured here: relative caspase fold change +Dox/-Dox.
Setting [19] is: measured here: total cells with miR-34 induction, stronger effect = lower value.
Setting [20] is: measured here: total cells without miR-34 induction.

NAD(+) hydrolase SARM1 (Homo sapiens), sequence (Q6SZW1 whole entry, looked up): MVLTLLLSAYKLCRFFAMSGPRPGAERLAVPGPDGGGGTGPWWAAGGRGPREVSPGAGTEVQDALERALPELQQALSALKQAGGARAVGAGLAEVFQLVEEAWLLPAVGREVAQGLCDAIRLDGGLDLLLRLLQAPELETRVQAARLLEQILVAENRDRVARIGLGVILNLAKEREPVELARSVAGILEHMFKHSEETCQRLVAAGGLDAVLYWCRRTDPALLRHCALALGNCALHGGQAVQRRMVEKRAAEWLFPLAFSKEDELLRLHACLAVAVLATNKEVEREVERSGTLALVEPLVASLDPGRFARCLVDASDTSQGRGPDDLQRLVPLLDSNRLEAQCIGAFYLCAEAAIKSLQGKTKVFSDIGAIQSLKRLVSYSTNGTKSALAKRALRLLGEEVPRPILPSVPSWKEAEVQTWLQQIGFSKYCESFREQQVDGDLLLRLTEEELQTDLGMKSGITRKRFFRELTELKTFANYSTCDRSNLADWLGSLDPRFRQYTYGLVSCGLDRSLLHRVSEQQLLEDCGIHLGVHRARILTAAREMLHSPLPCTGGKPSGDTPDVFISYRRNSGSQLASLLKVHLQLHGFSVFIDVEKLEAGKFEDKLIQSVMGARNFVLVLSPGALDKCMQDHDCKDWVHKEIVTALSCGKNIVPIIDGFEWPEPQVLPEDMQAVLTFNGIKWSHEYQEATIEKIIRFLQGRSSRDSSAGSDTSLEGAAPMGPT

As for `COc1cc(N)c(Cl)cc1C(=O)NC1CCN(CCCOc2ccc(F)cc2)CC1OC` (configuration not stated), the parasite load remaining in [1] is 96.4% (inactive). Further, the viability in assay [1] was 81.1%. Further, the nuclear beta-catenin stimulation in assay [2] (at 10 µM) is 13% (inactive); in [2] (stimulation, at 2 µM) it was 3.1%. Besides, the insulin secretion stimulation in assay [3] was 7.5% (inactive). Further, the viability decrease in [4] was 20.6% (inactive). In addition, the tube area decrease in assay [5] was -0.4% (inactive). Besides, the GLP1 secretion stimulation in assay [6] was 13.3% (inactive). In assay [7], the inhibition of viability was 53.9% (active). For the same compound, the viability decrease (inhibition) in [8] is 66.7% (active); in assay [9], 22.4% (inactive). Further, the red/green cell ratio (normalised) in assay [10] is 0.95 (inactive). Also, the normalised cell number in [10] (setting [15]) was 0.93; in assay [10] (setting [16]), 0.88. Besides, the fold change was 0.948 (inactive) in assay [11] (setting [17]) and 1.94 in [11] (setting [18]). Moreover, the cell count was 8510 in assay [11] (setting [19]) and 8980 in assay [11] (setting [20]). Further, the z-score in [12] was -0.435 (inactive).
Turning to `CCCCOCCOCCOCc1cc2c(cc1CCC)OCO2`, the nuclear beta-catenin stimulation in [2] (at 10 µM) was 0.2% (inactive); in [2] (stimulation, at 2 µM), 1.7%. Moreover, the insulin secretion stimulation in assay [3] is 1.3% (inactive). Besides, the viability decrease in [4] was -13.9% (inactive). Moreover, the tube area decrease in [5] was -2.7% (inactive). For the same compound, in [6], the GLP1 secretion stimulation was -2.6% (inactive). In addition, in [7], the inhibition of viability was 24.7% (inactive). In addition, the viability decrease (inhibition) was 11.6% (inactive) in assay [8] and 14.4% (inactive) in [9]. In addition, the red/green cell ratio (normalised) in [10] was 0.78 (inactive). Besides, the normalised cell number in [10] (setting [15]) came out at 1.28; in assay [10] (setting [16]) it was 1. Further, the fold change in [11] (setting [17]) is 0.878 (inactive); in [11] (setting [18]), 0.573. Also, the cell count turned out to be 7660 in assay [11] (setting [19]) and 8730 in [11] (setting [20]). Also, the remaining NAD in assay [13] was 10 nM (inactive).
As for `CC(O)(P(=O)(O)O)P(=O)(O)O`, in assay [1], the parasite load remaining was 84.2% (inactive) and 72.4% (inactive) and 27.7% (inactive). The viability in [1] is 97.4% and 110% and 90%. Further, the nuclear beta-catenin stimulation in [2] (at 10 µM) was 3.1% (inactive); in assay [2] (stimulation, at 2 µM) it was 1.7%. For the same compound, in assay [3], the insulin secretion stimulation is 0.9% (inactive). The viability decrease in assay [4] was 12.5% (inactive). In addition, the tube area decrease in assay [5] was 8.2% (inactive). Besides, the GLP1 secretion stimulation in [6] is 1.6% (inactive). Also, in assay [7], the inhibition of viability was 9.4% (inactive). The viability decrease (inhibition) in assay [8] is 2.7% (inactive); in [9], 9.1% (inactive). In addition, the red/green cell ratio (normalised) in assay [10] was 0.95 (inactive). The results for the normalised cell number in assay [10] (setting [15]) and in [10] (setting [16]) were 1.05 and 1, respectively. Besides, the z-score in assay [14] (MELAS cybrid survival, CellTiter-Glo 48 h, stronger effect = higher value) was -0.62 (inactive) and 0.631 (inactive); in [14] (Rieske KO mouse fibroblast survival, CellTiter-Glo 72 h) it was -0.885 and -0.197; in assay [12], -2.15 (inactive) and 0.43 (inactive). For the same compound, the remaining NAD in assay [13] is 10 nM (inactive).
As for `NCCNCCNCCN`, in assay [1], the parasite load remaining is 41.3% (inactive). Besides, in [1], the viability was found to be 163%. Moreover, the nuclear beta-catenin stimulation in assay [2] (at 10 µM) is 0.6% (inactive); in [2] (stimulation, at 2 µM) it was 0.7%. In assay [3], the insulin secretion stimulation was 0.4% (inactive). Further, in assay [4], the viability decrease was 0.25% (inactive). For the same compound, in assay [5], the tube area decrease was -7.4% (inactive). Further, the GLP1 secretion stimulation in assay [6] is -0.1% (inactive). Further, the inhibition of viability in [7] is 4.7% (inactive). The viability decrease (inhibition) is -40.9% (inactive) in assay [8] and 3.2% (inactive) in assay [9]. In assay [10], the red/green cell ratio (normalised) was 0.86 (inactive). In addition, the normalised cell number in assay [10] (setting [15]) stood at 1.02; in assay [10] (setting [16]), 0.88. The figures for the fold change in assay [11] (setting [17]) and in [11] (setting [18]) were 0.908 (inactive) and 4.46, respectively. For the same compound, the cell count came to 11700 in assay [11] (setting [19]) and 12900 in [11] (setting [20]). For the same compound, the remaining NAD in assay [13] was 10 nM (inactive).
As to `OC1C(O)C(O)C(O)C(O)C1O` (configuration not stated), in assay [1], the parasite load remaining was 41.7% (inactive). In assay [1], the viability came out at 104%. In addition, the nuclear beta-catenin stimulation in assay [2] (at 10 µM) was 2.8% (inactive); in assay [2] (stimulation, at 2 µM), 0.4%. Further, the insulin secretion stimulation in assay [3] is 0.4% (inactive). The viability decrease in assay [4] is -3.8% (inactive). Also, in assay [5], the tube area decrease is 3% (inactive). The GLP1 secretion stimulation in assay [6] was -2.7% (inactive). Also, the inhibition of viability in [7] is 3.1% (inactive). For the same compound, the values for the viability decrease (inhibition) in [8] and in assay [9] were 4.8% (inactive) and 0.6% (inactive), respectively. The red/green cell ratio (normalised) in assay [10] is 1.17 (inactive). The normalised cell number in [10] (setting [15]) was 0.97; in assay [10] (setting [16]), 1.13. Besides, the fold change in assay [11] (setting [17]) is 0.895 (inactive); in [11] (setting [18]), 0.941. The cell count in [11] (setting [19]) turned out to be 11600; in assay [11] (setting [20]), 12900. Besides, in assay [13], the remaining NAD was 10 nM (inactive).

Broadly, the viability is a read-out of living cells in per cent, often relative to untreated cells.
